Screens as filed in PubChem.
Statin myotox sup = suppressors of statin myotoxicity in C2C12 myotubes, primary screen, cell-based, single point, plate reader | C2C12 myotubes + simvastatin, ATP luminescence, 48 h; scaled: DMSO 0, geranylgeraniol control 100 | rescue of ATP level, % at 7.49 µM | 0.78% of 330,000 active;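 active = mean ATP rescue above about 67%, or every replicate alone reaching that limit, limit read from the data, passing the limit was not always enough; inconclusive = no clear call, values can overlap the other calls; inactive = mean under the limit and some replicate under it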;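 note: myotubes were challenged with 10 µM simvastatin during compound exposure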
PvdQ inh = P. aeruginosa PvdQ acylase inhibitors, primary screen, biochemical, fluorescence, plate reader and imaging, single point | PvdQ acylase [Pseudomonas aeruginosa LESB58] | purified PvdQ acylase | inhibition, % at 10 µM | 0.063% of 340,000 active; in the data active = inhibition above about 30%, passing the limit was not always enough; inconclusive = no clear call, values can overlap the other calls
PGC1a acetyl inh = inhibitors of PGC1a acetylation signal, primary screen, cell-based, U2OS, AlphaScreen, inhibitor mode; AlphaScreen anti-acetyl-lysine; with virally co-expressed GCN5 acetyltransferase; inhibition, % at 15.6 µM; 0.17% of 350,000 active; AID 651687, 2012;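 active = every replicate shows inhibition of at least 40%; inconclusive = mean inhibition at least 40% but some replicate below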
DENV2 CPE = inhibitors of DENV2 cytopathic effect, primary screen, cell-based, plate reader, single concentration; DENV2-infected cells, cytopathic effect rescue; CPE inhibition, % at 9.99 µM; 1.7% of 350,000 active; in the data active = CPE inhibition above about 20%, passing the limit was not always enough; inconclusive = no clear call, values can overlap the other calls; tested in BHK-21 cells
miR122 inh = miR-122 Renilla sensor signal increase in Huh7, primary screen, miR-122 inhibitor project, cell-based, single point, plate reader | activation (reporter increase), % at 12.5 µM | 0.3% of 340,000 active | Huh7 miR-122 Renilla luciferase sensor, 48 h; neutral wells = 0, positive control = 100;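 active = mean replicate activation score at least 90 and every replicate individually at or above 90; inconclusive = only one of the two criteria met; inactive = neither criterion met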;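 note: higher luciferase means less miR-122 activity so hits act as miR-122 inhibitors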
Each line names hits and unclear results; the compound was inactive in the other large screens; ! = a repeat was not active. Most compounds without a hit are left out; they make up all but 2.2% or so of the library.

O=C(c1ccncc1)N1C[C@H]2[C@@H](c3ccccc31)[C@H](CO)N2C(=O)CN1CCOCC1	none (no result: PvdQ inh)
O=C(Nc1nc(-c2ccco2)c(-c2ccco2)s1)c1ccc(F)cc1F	DENV2 CPE 68
CCC(=O)Nc1ccc2c(c1)C(=O)N(C)C[C@@H](OC)[C@H](C)CN(CCc1ccccc1)[C@H](C)CO2	none (no result: PvdQ inh)
O=C(C[C@H]1CC[C@H]2[C@@H](COC[C@H](O)CN2C(=O)c2cccnc2)O1)NCc1ccccc1	DENV2 CPE inconclusive (no result: PvdQ inh)
C[C@@H]1CN([C@H](C)CO)C(=O)c2cc(NC(=O)Nc3ccc4c(c3)OCO4)ccc2O[C@@H]1CN(C)C(=O)Nc1ccccc1	none (no result: PvdQ inh)
CCOC(=O)[C@H]1[C@H]2COc3ccc(Br)cc3[C@H]2N2C(=O)CNC(=O)[C@@]12C	DENV2 CPE 62 (no result: PGC1a acetyl inh)
COc1ccccc1-c1ccc([C@@H]2C[C@H]3[C@H](CON3C)CN2C(=O)c2ccc(-c3ccccc3)cc2)cc1	DENV2 CPE 38 (no result: PvdQ inh)
Cc1ccccc1-c1nnc(SCC(=O)NC2CCCCC2)o1	Statin myotox sup 78 (no result: DENV2 CPE)
O=C(C1CCCC1)N1CCC(CC2CC(c3ccc(Cl)cc3)=NO2)(C(=O)NCC2CCCCC2)CC1 (stereo not given)	none
COc1ccc2c3c([nH]c2c1)[C@@H](CO)N(C(=O)Nc1ccc(F)cc1)CC31CN(C(=O)Nc2c(C)noc2C)C1	none (no result: Statin myotox sup, PvdQ inh, miR122 inh)
CCC(C)C(CO)NCCCn1cnc(C(=O)Nc2ccc(C)c(C)c2)n1 (stereo not given)	DENV2 CPE 59
CN1CCN(C(=O)C[C@@H]2CC[C@@H]3[C@@H](COc4ccc(NC(=O)C5CCC5)cc4C(=O)N3C)O2)CC1	DENV2 CPE inconclusive (no result: Statin myotox sup, PvdQ inh, miR122 inh)
COc1ccc(-c2nc3c4ccccc4ccn3c2Cc2cccc(Cl)c2)cc1OC	DENV2 CPE 76 (no result: PvdQ inh)
CNC[C@@H]1OCCCC[C@H](C)Oc2ccc(NS(C)(=O)=O)cc2C(=O)N([C@H](C)CO)C[C@@H]1C	none (no result: PvdQ inh)
CCCN1C[C@@H](C)[C@H](OC)CN(C)C(=O)c2ccc(NC(=O)Nc3c(C)noc3C)cc2OC[C@@H]1C	DENV2 CPE 22 (no result: PvdQ inh)
C[C@H]1CN([C@@H](C)CO)C(=O)Cc2cc(NS(=O)(=O)c3ccc(F)cc3)ccc2O[C@@H]1CN(C)Cc1ccc2c(c1)OCO2	Statin myotox sup 124 (no result: PvdQ inh)
Cc1ccc(S(=O)(=O)Nc2ccc3c(c2)C(=O)N([C@H](C)CO)C[C@@H](C)[C@H](CN(C)Cc2ccc(Cl)c(Cl)c2)O3)cc1	Statin myotox sup 75 (no result: PvdQ inh)
Cc1ccc(S(=O)(=O)NCC(=O)OCC(=O)c2cccs2)cc1	Statin myotox sup 125 (no result: DENV2 CPE)
CNC[C@H]1Oc2ccc(NC(=O)C3CCCCC3)cc2CC(=O)N([C@@H](C)CO)C[C@H]1C	none (no result: PvdQ inh)
COc1ccc(NC(=O)N(C)C[C@@H]2Oc3ccc(NC(=O)Cc4cn(C)c5ccccc45)cc3CC(=O)N([C@H](C)CO)C[C@@H]2C)cc1	none (no result: PvdQ inh)
CCN(C(=O)CN1CCN(c2ccccc2O)CC1)c1c(N)n(Cc2ccccc2)c(=O)[nH]c1=O	PGC1a acetyl inh 50 (no result: Statin myotox sup, DENV2 CPE)
C[C@H]1CN([C@@H](C)CO)C(=O)c2cccc(NC(=O)C3CCOCC3)c2O[C@H]1CN(C)CC1CCCCC1	DENV2 CPE 44 (no result: PvdQ inh)
Cc1ccc(S(=O)(=O)Nc2ccc3c(c2)C(=O)N([C@H](C)CO)C[C@H](C)[C@H](CN(C)C(=O)Nc2cccc4ccccc24)O3)cc1	none (no result: PvdQ inh)
COc1cc(NC(=O)N2CCc3nc(Nc4cc(Cl)cc(Cl)c4)ncc3C2)cc(OC)c1OC	DENV2 CPE 47 (no result: PvdQ inh, PGC1a acetyl inh)
CC(NC(=O)C12CC3CC(CC(C3)C1)C2)C(=O)N/N=C/C1=C(N2CCOCC2)C(=C\c2ccccc2)/CC1 (stereo not given)	DENV2 CPE 133 (no result: Statin myotox sup, PGC1a acetyl inh)
C[C@H](CO)N1C[C@H](C)[C@@H](CN(C)S(=O)(=O)c2cccs2)Oc2ccc(NC(=O)Cc3ccccc3)cc2C1=O	none
CNC(=O)C[C@H]1CC[C@H]2[C@@H](COc3ccc(NC(=O)c4ccc(OC)cc4)cc3C(=O)N2C)O1	none (no result: PvdQ inh)
Cc1ccc(Cc2c(-c3cccc(Br)c3)nc3c4ccccc4ccn23)cc1	DENV2 CPE 39 (no result: Statin myotox sup, PvdQ inh, PGC1a acetyl inh, miR122 inh)
CCN(CC)CCNc1ccc(CO)c2oc3cc(Cl)ccc3c(=O)c12	DENV2 CPE 64 (no result: PvdQ inh)
O=C(O)C=Cc1c[nH]c2nccnc12	none (no result: PvdQ inh)
CC(C)NC(=O)N(C)C[C@@H]1Oc2ncc(-c3cc4ccccc4o3)cc2C(=O)N([C@H](C)CO)C[C@@H]1C	none (no result: PvdQ inh)
C[C@@H]1CN([C@@H](C)CO)C(=O)Cc2cc(NC(=O)Nc3cccc4ccccc34)ccc2O[C@H]1CN(C)C(=O)NC1CCCCC1	DENV2 CPE 25 (no result: PvdQ inh)
O=[N+]([O-])c1ccc(N/N=C/c2cccc(O)c2)cc1	none (no result: PGC1a acetyl inh, miR122 inh)
Cn1cc(C(CO)Cc2ccccc2)c2ccccc21 (stereo not given)	DENV2 CPE 25
Nc1nc(SCc2ccccc2)c2ncn(C3OC(CO)C(O)C3O)c2n1 (stereo not given)	none
CO[C@H]1CN(C)C(=O)c2cc(NC(C)=O)ccc2OC[C@@H](C)N(C(=O)CN(C)C)C[C@H]1C	none (no result: PvdQ inh, PGC1a acetyl inh)
C[C@@H]1CN([C@@H](C)CO)C(=O)c2cccc(NC(=O)C3CC3)c2O[C@@H]1CN(C)S(=O)(=O)c1cn(C)cn1	DENV2 CPE 29 (no result: PvdQ inh)
C[C@@H]1CCCCO[C@@H](CN(C)C(=O)Nc2ccccc2)[C@H](C)CN([C@H](C)CO)C(=O)c2cc(NS(C)(=O)=O)ccc2O1	DENV2 CPE inconclusive (no result: Statin myotox sup, PvdQ inh)
CCCC#Cc1ccc([C@@H]2[C@H](CO)N3CCCCN(CC4CCOCC4)C[C@@H]23)cc1	DENV2 CPE 46.4 (no result: PvdQ inh)
Cc1ccc(S(=O)(=O)N(C)C[C@@H]2OCCCC[C@@H](C)Oc3ccc(NS(C)(=O)=O)cc3C(=O)N([C@@H](C)CO)C[C@@H]2C)cc1	none (no result: Statin myotox sup, PvdQ inh)
COCC(=O)N1CC(=O)N2[C@H](CO)[C@H](c3ccc(C#Cc4cccc(OC)c4)cc3)[C@H]2C1	none (no result: Statin myotox sup, PvdQ inh, miR122 inh)
O=C(Cc1cccnc1)N[C@H]1CC[C@@H](CCn2cc(Cc3ccccc3)nn2)O[C@H]1CO	DENV2 CPE 89 (no result: PvdQ inh, miR122 inh)
C[C@@H]1CCCCO[C@H](CN(C)C(=O)Nc2ccccc2)[C@@H](C)CN([C@H](C)CO)C(=O)c2cc(NS(=O)(=O)c3cn(C)cn3)ccc2O1	DENV2 CPE 44.6! (no result: PvdQ inh)
C[C@H]1CN([C@@H](C)CO)C(=O)c2cccc(NS(=O)(=O)c3ccccc3)c2O[C@@H]1CN(C)Cc1ccc(C(=O)O)cc1	DENV2 CPE 30.9 (no result: PvdQ inh)
C[C@@H]1CN([C@H](C)CO)C(=O)Cc2cc(NS(=O)(=O)c3ccccc3)ccc2O[C@H]1CN(C)C(=O)Nc1ccccc1	none (no result: PvdQ inh)
CC1(Oc2ccc(Cl)cc2)CCN(Cc2ccc(OC(F)(F)F)cc2)C1 (stereo not given)	none (no result: PvdQ inh)
O=C(C[C@H]1C=C[C@@H](NC(=O)c2ccc3c(c2)OCO3)[C@@H](CO)O1)NCc1ccc(F)cc1	none (no result: Statin myotox sup, PvdQ inh, PGC1a acetyl inh, miR122 inh)
CCOC(=O)CSc1[nH]c2cc(OC)ccc2c1[N+](=O)[O-]	DENV2 CPE 24.2 (no result: Statin myotox sup, miR122 inh)
C=CCN1Cc2ccccc2[C@@H]2OC(c3ccc(OCCCO)cc3)=N[C@]2(Cc2ccccc2)C1=O	none (no result: Statin myotox sup, PvdQ inh, miR122 inh)
Clc1ccc(-n2nnc(-c3nccs3)n2)cc1Cl	none (no result: PGC1a acetyl inh, DENV2 CPE, miR122 inh)
C[C@@H]1CN([C@@H](C)CO)S(=O)(=O)c2ccc(C#CC3CCCC3)cc2O[C@H]1CN(C)C(=O)c1cccc(F)c1	none (no result: PvdQ inh, DENV2 CPE)
CCOCCn1c(SCc2ccccc2)nc2c1c(=O)[nH]c(=O)n2C	none
O=c1[nH]c(N2CCN(c3ccccc3)CC2)nc2c1CCCC2	none (no result: Statin myotox sup, DENV2 CPE)
